Source: PubChem BioAssay (National Center for Advancing Translational Sciences (NCATS))
DT40 TDP1 CPT – qHTS for Inhibitors of human tyrosyl-DNA phosphodiesterase 1 (TDP1): qHTS in cells in presence of CPT | chicken DT40 Tdp1-/-;hTDP1 cells + 20 nM CPT, ATP luminescence, 48 h | AID 686979, 2013 | 420,000 tested, 12% active | Potency, µM (doses to about 46.2 µM), without a hit: at the top dose activity change, negative = growth inhibition, actives largely listed as inhibitors; also: potency is read from the fitted curve at half-maximal effect; % is scaled to controls: 0 for no effect and ±100 for the full control effect; nearly all actives have a fitted effect of over 55% in size
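Cell growth measured by CellTiter-Glo luminescence after a minimum 48 h, 37 C compound exposure with 20 nM CPT in Tdp1-knockout DT40 cells stably expressing hTDP1, seeded 400/well; qHTS titration format.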
ASM inhibitor – Inhibitors of Secretory Acid Sphingomyelinase (S-ASM): qHTS. Sphingomyelin phosphodiesterase (Homo sapiens), P17405. placental ASM, HMU-PC fluorogenic substrate, 60 min. Potency, µM (top dose mostly 57.5 µM), for inactives: top-dose activity change, negative = inhibition, actives largely listed as inhibitors. 340,000 tested, 0.006% active. AID 504937, 2011; also: potency is read from the fitted curve at half-maximal effect
Target sequence (P17405 47-631 limits assumed): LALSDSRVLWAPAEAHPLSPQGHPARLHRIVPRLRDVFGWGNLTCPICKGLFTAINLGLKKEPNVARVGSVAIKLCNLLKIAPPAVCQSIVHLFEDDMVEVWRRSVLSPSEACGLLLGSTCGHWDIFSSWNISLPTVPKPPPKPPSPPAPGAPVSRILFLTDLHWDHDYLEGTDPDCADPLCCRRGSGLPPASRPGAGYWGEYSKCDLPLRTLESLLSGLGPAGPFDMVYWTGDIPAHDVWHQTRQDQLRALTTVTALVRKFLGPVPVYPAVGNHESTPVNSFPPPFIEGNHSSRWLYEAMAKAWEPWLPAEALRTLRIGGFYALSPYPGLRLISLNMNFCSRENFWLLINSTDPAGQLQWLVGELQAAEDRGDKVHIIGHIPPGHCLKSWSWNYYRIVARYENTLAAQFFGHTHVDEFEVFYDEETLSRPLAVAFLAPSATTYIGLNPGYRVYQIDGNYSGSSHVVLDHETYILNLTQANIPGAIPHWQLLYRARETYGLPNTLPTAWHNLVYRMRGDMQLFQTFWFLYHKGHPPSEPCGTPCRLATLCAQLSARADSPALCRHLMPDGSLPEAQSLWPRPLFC
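HMU-PC0 cleavage (9 uM final) by human placental ASM, 60 min at 37 °C following 10 min compound exposure at RT; stopped at pH 10, fluorescence Ex 386/Em 447 nm.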
HepG2 viability – qHTS for Inhibitors of TGF-b: Cytotox Counterscreen. HepG2 CAGA-GFP viability, ATP luminescence, 18 h. Potency, µM (top dose mostly 46.1 µM), for inactives: top-dose activity change, negative = cytotoxicity, usual class: cytotoxic. 410,000 tested, 0.76% active. AID 588856, 2011; also: potency is read from the fitted curve at half-maximal effect
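HepG2 CAGA-GFP cells (1000/well, DMEM with 1% FBS) received compound, then TGF-beta at 500 pg/mL final, and were incubated 18 hours at 37 degrees C. Viability was read by CellTiter-Glo luminescence. Media-only wells were set as complete cell-killing and DMSO as no toxicity.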
DT40 TDP1 no CPT – qHTS for Inhibitors of human tyrosyl-DNA phosphodiesterase 1 (TDP1): qHTS in cells in absence of CPT. 420,000 tested, 15% active. DT40 Tdp1-/- hTDP1 cells, no CPT, ATP luminescence, 48 h. Potency, µM (doses to about 46.2 µM), inactives show at the highest dose activity change, negative = growth inhibition, usual class: inhibitors. AID 686978, 2013; also: potency is read from the fitted curve at half-maximal effect; % is scaled to controls: 0 for no effect and ±100 for the full control effect; nearly all actives have a fitted effect of over 55% in size
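Chicken DT40 Tdp1-/- cells complemented with human TDP1, screened without camptothecin (DMSO vehicle only), 400 cells/well. Compounds pin-transferred, cells incubated at 37 °C for at least 48 hr. Growth read as ATP-dependent luminescence (CellTiter-Glo, 30 min at RT).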
TGFb SMAD3 inh – qHTS for Inhibitors of TGF-b; HepG2 CAGA-GFP TGF-b/SMAD3 reporter, GFP fluorescence, 18 h; TGF-beta stimulated, 500 pg/mL final; Potency, µM (doses to about 46.1 µM), for inactives: at the highest dose activity, negative = inhibition, actives largely listed as inhibitors; 410,000 tested, 1.2% active; also: potency is read from the fitted curve at half-maximal effect; % is scaled to controls: 0 for no effect and ±100 for the full control effect; nearly all actives have a fitted effect of over 65% in size
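HEPG2 CAGA-GFP cells (1000/well, DMEM with 1% FBS) were pre-incubated 2 h at 37 degrees C, given compound by pin tool, then stimulated with TGF-beta at 500 pg/mL final for 18 h before per-cell GFP fluorescence imaging.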
IL1B secr inh – qHTS for Inhibitors of Inflammasome Signaling: IL-1-beta AlphaLISA Primary Screen. THP-1 LPS/ATP IL-1B secretion, AlphaLISA, 16 h; active compounds read low. activity change, % at 57.5 µM. 360,000 tested, 4.7% active; in the data active = activity change below about -50%; inconclusive = mostly about -30% to -49%; also: % is scaled to controls: 0 for no effect and ±100 for the full control effect
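THP-1 cells pretreated 1 hr with compounds (up to 57.5 uM final), then stimulated with LPS (250 ng/mL final) plus ATP (1.25 mM final); secreted IL-1B measured by AlphaLISA after 16 hr, decreased signal indicating inhibition.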
Starred values were filed as active, the others as inactive; i = inactive; ? = inconclusive; · = not tested or not shown. Shown are actives, neighbours in structure and some others; about 19% of the full set was active somewhere. Unless noted, calls follow the shape of the dose curve; as a rule, active = well fitted curve in the direction sought with a large enough effect; inconclusive = small, poorly fitted or top-dose-only effect, or another doubt; inactive = no such curve, though single readings can be large; an effect the other way counts as inactive or inconclusive.

SMILES	DT40 TDP1 CPT	ASM inhibitor	HepG2 viability	DT40 TDP1 no CPT	TGFb SMAD3 inh	IL1B secr inh
Cc1ccc(/C=C/c2nc3ccccc3[nH]2)cc1	10.3µM*	·	-99.6%	13µM*	?	·
Cc1ccc(C)c(N2CCN(C(c3ccccc3)c3nnc(-c4ccccc4F)o3)CC2)c1 (stereo not given)	?	·	1.4%	23.1µM*	-5.2%	·
CC1(C(=O)N2CCCCC2)CCN1C(=O)c1ccccc1CCc1ccccc1 (stereo not given)	?	·	-1.8%	14.6µM*	-2.8%	0.0
Cc1cccc(N2CCn3c2nc2c3c(=O)n(C/C=C/c3ccccc3)c(=O)n2C)c1	1.3%	·	-18.6%	11.2%	-7.3%	·
COC(=O)[C@H]1C[C@@H](c2ccccc2)[C@H](C)C1(C)C	4.4%	-3.0%	10.2%	-2.4%	9.9%	15.2
CC1Cc2ccccc2N1C(=O)C1CCN(S(=O)(=O)c2cccs2)CC1 (stereo not given)	?	-4.8%	0.5%	-10.7%	-1.7%	-66.8*
COc1ccccc1NC(=O)C1CCN(c2cnccn2)CC1	-20.2%	·	-9.4%	5.5%	-14.8%	·
CC1=C(C(=O)N2CCCCC2)C(c2cccc(Cl)c2)n2c(nc3ccccc32)N1 (stereo not given)	16.4µM*	·	-5.1%	?	-23.0%	·
COc1ccc(-c2csc3ncnc(NCCO)c23)cc1	?	-0.6%	-38.5%	?	-4.6%	-81.5*
COc1ccc2[nH]cc(/C=C/c3cc[n+](C)cc3)c2c1	?	?	-31.2%	5.17µM*	15.5%	19.6
COc1cccc(-n2c(-c3ccco3)nc3c(cnn3-c3ccc(C)cc3)c2=O)c1	14.6µM*	·	-31.3%	14.6µM*	-29.8%	·
C[C@@H]1CN([C@@H](C)CO)S(=O)(=O)c2ccc(-c3cccc(C#N)c3)cc2O[C@@H]1CN(C)C(=O)c1ccc(F)cc1	?	·	-30.1%	20.6µM*	-11.8%	-26.4
O=c1c(C(c2ccc(F)cc2)c2c(O)nc3n(c2=O)CCCS3)c(O)nc2n1CCCS2	-3.4%	4.8%	-12.7%	-14.0%	-7.0%	-9.6
CCOc1cc(-c2c(C#N)c(N)nc3c2CCCC3C)ccc1O (stereo not given)	9.2µM*	-2.3%	-4.0%	?	?	6.3
Cc1ccc(CSCCNC(=O)CN(c2ccccc2)S(C)(=O)=O)cc1	3.0%	-7.4%	-14.5%	-7.7%	-8.9%	18.0
O=C(/C=C/c1ccccc1Cl)Nc1nc(-c2cccs2)ns1	?	·	-22.8%	?	?	·
FC(F)Sc1nc2ccccc2[nH]1	2.2%	0.5%	-10.5%	-12.7%	-5.8%	·
CC1CCN(CCOCCOc2ccc(Br)cc2Cl)CC1	18.4µM*	-3.0%	-19.5%	20.6µM*	3.1%	?
Cc1nc2ccccc2c(=O)n1NCc1cc(Br)cs1	?	0.0%	-2.4%	14.6µM*	-2.3%	0.0
CSc1cccc(Nc2cc(C(=O)NCCc3ccc(Cl)cc3)c3ccccc3n2)c1	4.61µM*	·	-33.3%	7.31µM*	10µM*	·
Cc1ccc(C(O)c2ncc(-c3cccc(C(F)(F)F)c3)[nH]2)cc1F (stereo not given)	25.9µM*	·	-53.3%	13µM*	?	-5.0
COc1ccc(N2C(=O)c3ccccc3NC2c2ccc(OC)c(COc3ccccc3F)c2)cc1 (stereo not given)	-17.5%	·	-28.1%	?	-0.5%	·
CCCn1c(SCC(=O)NC2CCC(C)CC2)n[nH]c1=O (stereo not given)	-14.4%	4.9%	1.9%	14.0%	-3.0%	0.0
Cc1c(C(=O)NC2CCCc3ccccc32)oc2ccc(S(=O)(=O)N3CCOCC3)cc12 (stereo not given)	?	-3.4%	-1.6%	?	-4.9%	33.5
C/C(CC(=O)Nc1ccc(N(C)C)cc1)=N\NC(=O)c1ccccn1	?	0.1%	30.5%	14.6µM*	35.8%	-15.0
SMILES	DT40 TDP1 CPT	ASM inhibitor	HepG2 viability	DT40 TDP1 no CPT	TGFb SMAD3 inh	IL1B secr inh
CCc1noc(C)c1C(=O)NNC(=O)c1ccccc1F	-11.3%	4.8%	-12.2%	?	5.8%	-8.5
Cn1c(CBr)c(C(=O)c2ccc([N+](=O)[O-])cc2)c(=O)n(C)c1=O	-19.3%	0.5%	8.6%	-25.7%	-2.6%	33.5
Cc1ccc(NC(=O)CSc2nc(=O)n(CCN3CCOCC3)c3c2CCCC3)cc1	-16.9%	-0.6%	-8.3%	-21.6%	-0.3%	-12.9
C(=N\Nc1nncc2ccccc12)/c1ccccn1	2.31µM*	-0.1%	-97.9%	2.91µM*	?	149.7
N#Cc1cccc(NC(=O)c2ccccc2C(=O)O)c1	-15.7%	6.0%	-2.2%	-4.9%	-19.1%	-11.6
Cc1ccc(S(=O)(=O)NCN2C(=O)c3ccccc3C2=O)cc1	-2.5%	·	-37.2%	-22.9%	-21.7%	0.0
CCc1nc2c(OCCC3CCCCC3)cccn2c1N(C)C(=O)c1cccs1	29.1µM*	·	-95.3%	20.6µM*	-91.6%	-54.2*
Cc1ccc(C2C(=O)N(C3CCCCCC3)CC(=O)N2CCC2=CCCCC2)cc1 (stereo not given)	?	·	-1.0%	20.6µM*	-2.1%	·
CS(=O)(=O)N1CCN(CCN2C(=O)c3cccc4cccc(c34)C2=O)CC1	-9.0%	-1.1%	3.0%	?	3.3%	-12.4
O=C(CCNS(=O)(=O)c1ccccc1)OCC(=O)c1ccc[nH]1	1.0%	-0.3%	-11.9%	0.1%	-7.8%	2.0
COCCCNC(=O)c1cc2c(=O)oc3ccc(C)cc3c2s1	6.51µM*	·	4.7%	5.8µM*	-2.4%	·
O=C1c2ccccc2NC(c2ccc(Cl)cc2Cl)N1Cc1ccccc1 (stereo not given)	23.1µM*	131.6%	-20.4%	?	?	3.5
CC(C)(C)c1ccc(-c2noc(CCC(=O)NCC3CCCO3)n2)cc1 (stereo not given)	20.6µM*	7.3%	-19.0%	?	6.8%	0.4
Brc1ccc(-c2cn3cc(Cc4ccccc4)sc3n2)cc1	-16.1%	·	-8.2%	-16.1%	-8.0%	·
CCOc1ccnc2c1c(=O)n(Cc1cc(OC)cc(OC)c1)c(=O)n2C	-25.9%	-0.5%	-4.3%	-0.1%	-12.0%	36.2
c1ccc(N2CCN(c3ccccc3)C2c2ccncc2)cc1	-27.3%	-1.0%	-12.4%	-24.1%	-12.3%	-68.8*
CCc1ccc(-n2c(=O)c3ccc(C(=O)NCCc4ccccc4)cc3n(CC(N)=O)c2=O)cc1	?	-0.1%	3.9%	20.6µM*	-5.2%	12.9
